GAA850 FXN act: activators of GAA850 frataxin (FXN) promoter; HEK293 lucGAA850 FXN promoter luciferase reporter, 24 h; percent of 10 µM SAHA response; activation, % at 6 µM; 360,000 compounds, 0.56% hits;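 active = activation above the average of all compounds screened plus 3 SD, cutoff fixed separately per campaign, cut at about 7.5% in these data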;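 note: 0% = DMSO wells and 100% = 10 µM SAHA wells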
Wnt act: activators of Wnt/beta-catenin signaling; Wnt/beta-catenin reporter cell assay, activator, plate reader; activation, % at 9.35 µM; 300,000 compounds, 1.2% hits; AID 743398; in the data active = activation above about 30%, passing the limit was not always enough; inconclusive = no clear call, values can overlap the other calls;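 note: 0% = neutral control wells and 100% = positive control wells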
MITF act: increases MITF-driven TRPM1 promoter luciferase signal; SK-MEL-5 TRPM1-promoter luciferase, 24 h; % of positive control, neutral wells = 0; activation, % at 12.5 µM; 300,000 compounds, 0.75% hits;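 active = mean activation of at least 80% with every replicate also reaching 80%; inconclusive = mean reaches 80% but some replicate falls short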;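 note: 0% = neutral control wells and 100% = parthenolide positive control wells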
Statin myotox sup: suppressors of simvastatin-induced myotoxicity in C2C12 myotubes; ATP luminescence, 48 h; scaled: DMSO 0, geranylgeraniol control 100; rescue of ATP level, % at 7.49 µM; 330,000 compounds, 0.78% hits; AID 602340;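 active = mean ATP rescue above about 67%, or every replicate alone reaching that limit, limit read from the data, passing the limit was not always enough; inconclusive = no clear call, values can overlap the other calls; inactive = mean under the limit and some replicate under it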;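 note: myotubes were challenged with 10 µM simvastatin during compound exposure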
esBAF inh: blocks esBAF chromatin remodeling in mouse ES cells | Bmi1-luciferase knock-in reporter, 24 h; 100% = twice the neutral-well signal | AID 602393 | reporter increase, % at 12.5 µM | 350,000 compounds, 2% hits; in the data active = activation above about 40%; inconclusive = no clear call, values can overlap the other calls;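 note: 0% = median of the plate's neutral control wells and 100% = double that signal; a rise in the Bmi1 reporter signal indicates esBAF inhibition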
An asterisk follows results filed as active; ? = inconclusive; nt = not tested or not shown. This is a sample that favours compounds with a hit; in the whole collection about 3.3% have one here.

SMILES	GAA850 FXN act	Wnt act	MITF act	Statin myotox sup	esBAF inh
CCC(=O)N1C[C@@H](C)[C@@H](OC)CN(C)C(=O)c2cc(NS(C)(=O)=O)ccc2OC[C@H]1C	nt	nt	nt	-6	4
CCN(CC)S(=O)(=O)N1CCC(C(=O)NCCN2CCOCC2)CC1	0	-4	-3	107*	-1
O=C(Nc1ccc2c(c1)OCCO2)C1C(c2ccccc2)=Nc2ccccc2N1C(=O)c1cccnc1 (configuration not stated)	nt	50*	nt	nt	nt
COc1cccc(NC(=O)N[C@H]2C=C[C@@H](CC(=O)Nc3ccc(-c4ccccc4)cc3)O[C@H]2CO)c1	nt	nt	nt	36	5
O=C(Nc1ccc2c(c1)OCCO2)c1ccccc1Cl	2	40*	nt	-13	-10
Cc1ccc(S(=O)(=O)N(C)C[C@@H]2OCCCC[C@@H](C)Oc3ccc(NC(=O)NC4CCCCC4)cc3C(=O)N([C@H](C)CO)C[C@H]2C)cc1	nt	nt	nt	nt	6
COc1cn(-c2ccccc2)nc1C(=O)Nc1ccccc1	2	15	22	-17	60*
Cc1csc(SCC(=O)Nc2nc3ccccc3s2)n1	4	-2	nt	nt	47*
CN(C)CC(=O)N1[C@@H]2c3ccc(C4=CCCC4)c(=O)n3C[C@H]1[C@H](CO)[C@H]2C(=O)NCC1CCCCC1	nt	nt	nt	-27	-2
COc1ccc(/C=C/C(=O)Oc2ccc(C=O)cc2OC)cc1	1	-1	nt	nt	nt
COc1ccc(C(C#N)=Cc2ccc(OC)c(OC)c2)cc1	3	2	nt	0	68*
CC(C)C(OC(=O)C1=Cc2ccccc2OC1)C(=O)NCC1CCCO1 (configuration not stated)	5	36*	9	-12	-13
CN1CCN(C(=O)C[C@@H]2CC[C@H]3[C@@H](COC[C@@H](O)CN3Cc3ccc4c(c3)OCO4)O2)CC1	nt	nt	nt	-6	-3
Cc1ccc([N+](=O)[O-])cc1NC(=O)c1ccc(C(C)(C)C)cc1	-2	1	1	-64	-2
Clc1ccccc1-c1ncc(-c2ccccc2)o1	3	57*	28	-1	14
Cc1c(C(=O)Nc2ccc(Cl)cn2)oc2ccccc12	-1	28	23	86*	45*
CNC(=O)c1ccccc1S(=O)(=O)c1ccccc1C#N	1	-2	nt	101*	-11
CCCSc1nc(N)c2c3c(sc2n1)CN(C)CC3	1	nt	50	99*	10
COc1ccc(/C=C/C(=O)c2ccncc2)c2ccccc12	1	7	0	nt	nt
COc1cccc(OCc2cc(/C=N/Nc3ccc(C(=O)O)cc3)ccc2OC)c1	2	2	-4	-58	59*
CN(C)C(=O)C[C@H]1C[C@@H]2c3cc(NC(=O)Nc4ccccc4F)ccc3O[C@@H]2[C@H](CO)O1	nt	nt	nt	0	0
O=C(CCS(=O)(=O)c1ccccc1)NC12CC3CC(CC(C3)C1)C2	5	0	97*	10	36
COc1cccc(NC(=O)C(=O)NCC2CCCN2S(=O)(=O)c2ccccc2)c1 (configuration not stated)	4	43*	158*	1	79*
CCOC(=O)c1cc2c(s1)-c1c(C)cccc1OC2	3	16	nt	5	64*
CC(C)NC(=O)N(C)C[C@@H]1Oc2ccc(NS(=O)(=O)c3cn(C)cn3)cc2C(=O)N([C@H](C)CO)C[C@@H]1C	nt	nt	nt	nt	-9
SMILES	GAA850 FXN act	Wnt act	MITF act	Statin myotox sup	esBAF inh
CC(=NC1CCCCC1)C1=C(O)c2ccccc2C1=O	4	?	90*	24	14
O=c1[nH]c(N/N=C\c2ccc3c(c2)OCO3)nc2ccccc12	1	-2	52	7	-2
O=C(c1cc(COc2ccc(F)cc2F)on1)N1CC[C@@H]2CCCC[C@H]2C1	3	1	12	4	6
CC(=O)c1csc(Nc2ccccc2Cl)n1	2	1	nt	nt	nt
CCn1cnc2cc(NCc3cccs3)ccc21	5	2	21	7	31
CN1C(=O)c2cc(NC(=O)c3ccc(F)c(F)c3)ccc2OC[C@H]2O[C@H](CC(=O)N[C@H]3CCN(Cc4ccccc4)C3)CC[C@@H]21	nt	nt	nt	7	0
CNC(=O)c1c(Cl)cnn1-c1ccc(C)cc1	5	12	56	nt	nt
O=C(NC1CCC1)[C@@H]1[C@@H](CO)[C@@H]2Cn3c(ccc(-c4ccccc4)c3=O)[C@@H]2N1Cc1ccccn1	nt	nt	nt	-22	-2
CC(Sc1ccccc1)C(=O)NCCc1ccccc1 (configuration not stated)	3	5	nt	21	63*
CSc1nnc(-c2ccccc2Cl)o1	2	nt	33	0	21
N#C/C(=C\c1ccc2c(c1)OCCO2)C(=O)Nc1ccc(C(=O)O)cc1	2	15	23	2	61*
C[C@H](CO)N1C[C@H](C)[C@H](CN(C)C(=O)Nc2ccc3c(c2)OCO3)OCCCC[C@H](C)Oc2ccc(NS(=O)(=O)c3cn(C)cn3)cc2C1=O	nt	nt	nt	nt	2
Nc1ncnc2c1nc(N1CCCCC1)n2[C@@H]1O[C@H](CO)[C@@H](O)[C@H]1O	2	1	3	101*	-1
CCN(CC)c1ccc(/C=N/NC(=O)c2ccoc2C)c(O)c1	2	47*	-16	nt	nt
CSc1ccc(/C=C/C(=O)c2ccc(O)cc2)cc1	2	nt	94*	nt	nt
O=C(NC(=S)Nc1ccc2c(c1)OCCO2)c1ccccc1F	4	18	85*	-1	54*
C[C@H]1CN([C@@H](C)CO)C(=O)c2cc(-c3ccc(C#N)cc3)cnc2O[C@@H]1CN(C)C(=O)CC1CC1	nt	nt	nt	0	4
Cc1ccc(OCC(=O)O/N=C(\N)c2ccccn2)cc1	4	-3	80	-1	46*
Cc1ccc(C(=O)O/N=C(\N)c2ccc(Br)cc2)cc1	5	nt	89*	4	82*
Cc1cc(C)c2cc(CN(CC3CCCO3)C(=S)NCc3ccco3)c(=O)[nH]c2c1 (configuration not stated)	1	-1	-3	nt	nt
Cc1noc(C)c1NC(=O)N(C)C[C@H]1Oc2c(NS(=O)(=O)c3ccc(Cl)cc3)cccc2C(=O)N([C@@H](C)CO)C[C@@H]1C	nt	nt	nt	nt	-1
Cc1ccc(S(=O)(=O)Nc2ccc3c(c2)C(=O)N([C@@H](C)CO)C[C@@H](C)[C@@H](CN(C)C(=O)CCC(F)(F)F)OCCCC[C@@H](C)O3)cc1	nt	nt	nt	nt	7
C[C@@H]1CCCCO[C@@H](CN(C)C(=O)Nc2cccc3ccccc23)[C@H](C)CN([C@H](C)CO)C(=O)c2cc(NC(=O)CCC(F)(F)F)ccc2O1	nt	nt	nt	nt	6
Cc1nn(-c2cc(N3CCCCC3)ccc2N)c(=O)c2ccccc12	0	nt	5	-21	-8
Cc1cccc(C(=O)Nc2ccc(C(=O)/C=C/c3cccnc3)cc2)c1	15*	nt	-26	-3	42*
O=c1c2ccccc2n(Cc2ccc(F)cc2)c(=O)n1C1CCCC1	2	-4	1	116*	-6
Cc1cc(C)n(-c2ccc(C(=O)OCc3nnc(-c4ccccc4)o3)cc2)n1	2	nt	14	-14	46*
CC1CN(Cc2ccccc2)c2nc3c(c(=O)[nH]c(=O)n3C)n2C1 (configuration not stated)	3	34*	-1	nt	nt

Screening data from PubChem.
